Assay results as given in PubChem BioAssay (Tox21).
Results filed as inconclusive are left out. Activity calls are given as the source filed them. Unless noted, calls follow the shape of the dose curve; as a rule, active = well fitted curve in the direction sought with a large enough effect in the repeat runs; inconclusive = weak or mixed curves; inactive = no such curve, though single readings can be large; an effect the other way counts as inactive or inconclusive.

Experiments:
[1] = qHTS assay to identify small molecule agonists of the hypoxia (HIF-1) signaling pathway - cell viability counter screen (AID 1224844; calls by dose curve; also: nearly all actives have a fitted effect of over 50% in size; also: potency is read from the fitted curve at half-maximal effect)
Outline: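 ME-180 HRE-bla cells, 2,000/well, 0.5% dialyzed FBS; 5 hr settle, 17 hr compound at 37C/5% CO2; CCF4-AM reporter read first, then CellTiter-Glo luminescence after 30 min RT.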

[2] = qHTS assay to identify small molecule agonists of H2AX (AID 1224845; active = well fitted activation curve with a large enough effect in the signal ratio in the repeat runs, not every such curve was filed as active; the % refers to the signal ratio)
Outline: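 Wild-type CHO-K1 cells plated overnight, then exposed 3 hr at 37C to compounds at 15 concentrations (0.76% DMSO). Lysed, then HTRF anti-pH2AX(S139)-cryptate/anti-H2AX-d2 detection after 24 hr at room temperature; emissions 665 and 620 nm.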

[3] = qHTS assay to identify small molecule agonists of H2AX - cell viability counter screen (AID 1224847; calls by dose curve; also: nearly all actives have a fitted effect of over 30% in size; also: potency is read from the fitted curve at half-maximal effect)
Outline: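 Read-out: CellTiter-Glo luminescence, 30 min RT. Cells: wild-type CHO-K1, 1000/well, 10% FBS, plated overnight at 37C. Treatment: 15 concentrations, 3 hr, 37C, 0.76% DMSO.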

[4] = qHTS RealTime-Glo MT Cell Viability Assay in HepG2 cells - 24 hour (AID 1224867); also: nearly all actives have a fitted effect of over 50% in size; also: potency is read from the fitted curve at half-maximal effect
Outline: (§1)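 HepG2 suspension premixed with RealTime-Glo reagents is plated at 600 cells per well and left 5 h at 37 C/5% CO2. Compounds in DMSO then go in, and bioluminescence reflecting viable cell number is recorded over 40 h.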

[5] = qHTS RealTime-Glo MT Cell Viability Assay in HEK293 cells - 32 hour (AID 1224868); also: nearly all actives have a fitted effect of over 50% in size; also: potency is read from the fitted curve at half-maximal effect
Outline: (§2)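 Reads taken at 0, 8, 16, 24, 32 and 40 h from the same wells. HEK293 cells (600/well) carried RealTime-Glo reagents from seeding, with compound added after a 5 h settle at 37 C.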

[6] = A CellTox Green Cytotoxicity Assay to monitor cytotoxicity in HEK293 cells - 0 hour (AID 1224869); also: nearly all actives have a fitted effect of over 50% in size
Outline: (§3)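 Nonlytic real-time cytotoxicity: HEK293 + CellTox Green reagent plated, 5 h preincubation, pintool compound addition (23 nL in DMSO), 37 C for 40 h, fluorescence measured at successive time points.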

[7] = qHTS RealTime-Glo MT Cell Viability Assay in HepG2 cells - 40 hour (AID 1224870); also: nearly all actives have a fitted effect of over 50% in size; also: potency is read from the fitted curve at half-maximal effect
Outline: (§4)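 HepG2 cells mixed with RealTime-Glo MT reagents (NanoLuc plus cell-permeant prosubstrate) were seeded at 600 cells/well, incubated 5 h at 37 C/5% CO2, then pinned with compounds in DMSO; nonlytic luminescence tracked viability during 40 h treatment.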

[8] = qHTS RealTime-Glo MT Cell Viability Assay in HEK293 cells - 16 hour (AID 1224872); also: nearly all actives have a fitted effect of over 50% in size; also: potency is read from the fitted curve at half-maximal effect
Outline: as §2

[9] = qHTS RealTime-Glo MT Cell Viability Assay in HepG2 cells - 8 hour (AID 1224873); also: nearly all actives have a fitted effect of over 55% in size
Outline: as §4

[10] = qHTS RealTime-Glo MT Cell Viability Assay in HEK293 cells - 40 hour (AID 1224874); conditions: RealTime-Glo luminescence; max response: stronger effect = lower value; also: nearly all actives have a fitted effect of over 50% in size; also: potency is read from the fitted curve at half-maximal effect
Outline: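 Cells were seeded together with NanoLuc luciferase and a prosubstrate that viable cells reduce to a luciferase substrate. After a 5 h incubation at 37 C/5% CO2, compounds were added and luminescence was measured repeatedly during 40 h of treatment.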

[11] = A CellTox Green Cytotoxicity Assay to monitor cytotoxicity in HepG2 cells - 16 hour (AID 1224876); also: nearly all actives have a fitted effect of over 45% in size; also: potency is read from the fitted curve at half-maximal effect
Outline: (§5)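 Read-out is fluorescence of a cyanine dye excluded from live cells that stains DNA of dead HepG2 cells, with signal proportional to cytotoxicity. Plates were read at 0, 8, 16, 24, 32 and 40 h after compound addition.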

[12] = qHTS RealTime-Glo MT Cell Viability Assay in HepG2 cells - 32 hour (AID 1224877); also: nearly all actives have a fitted effect of over 55% in size; also: potency is read from the fitted curve at half-maximal effect
Outline: as §1

[13] = A CellTox Green Cytotoxicity Assay to monitor cytotoxicity in HepG2 cells - 24 hour (AID 1224878); also: nearly all actives have a fitted effect of over 45% in size; also: potency is read from the fitted curve at half-maximal effect
Outline: as §5

[14] = A CellTox Green Cytotoxicity Assay to monitor cytotoxicity in HepG2 cells - 40 hour (AID 1224879); also: nearly all actives have a fitted effect of over 40% in size; also: potency is read from the fitted curve at half-maximal effect
Outline: as §5

[15] = qHTS assay to identify small molecule agonists of the hypoxia (HIF-1) signaling pathway (AID 1224846; active = well fitted activation curve with a large enough effect in the signal ratio in the repeat runs, not every such curve was filed as active; the % refers to the signal ratio)
Outline: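 Cell line: CellSensor HRE-bla ME-180; 2,000 cells/well; 0.5% dialyzed FBS; 5 h preincubation; DMSO compound pin transfer; 17 h, 37C, 5% CO2; CCF4-AM added; bla FRET signal scored for activation.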

[16] = qHTS assay to identify small molecule antagonists of the estrogen related receptor (ERR) signaling pathway from Tox21 library (AID 1224848); also: nearly all actives have a fitted effect of over 50% in size; also: potency is read from the fitted curve at half-maximal effect
Outline: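 Cells: ERR line, 2,000/well; 6 h preincubation 37 C/5% CO2. Cpd in DMSO via pin tool; 18 h, 37 C. ONE-Glo, 30 min RT, luminescence.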

[17] = qHTS assay to identify small molecule agonists of the estrogen related receptor (ERR) signaling pathway from Tox21 library (AID 1224849; calls by dose curve; also: nearly all actives have a fitted effect of over 15% in size); conditions: ERR reporter cell line, ONE-Glo luciferase, 18 h; at 92.4 µM (top of the series) unless noted
Outline: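 ERR cells, 6 h pre-incubation 37 C/5% CO2; cpd in DMSO pinned; 18 h 37 C; ONE-Glo added, 30 min RT; luminescence read. Agonist mode, qHTS.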

[18] = A CellTox Green Cytotoxicity Assay to monitor cytotoxicity in HEK293 cells - 40 hour (AID 1224871); also: nearly all actives have a fitted effect of over 45% in size; also: potency is read from the fitted curve at half-maximal effect
Outline: as §3

[19] = A CellTox Green Cytotoxicity Assay to monitor cytotoxicity in HEK293 cells - 24 hour (AID 1224875); also: nearly all actives have a fitted effect of over 45% in size
Outline: as §3
% is scaled to controls: 0 for no effect and ±100 for the full control effect.

CC(C)C(=O)OCCOc1ccccc1
inactive: Potency [1] | Potency [2] | Potency [3] | Potency [4] | Potency [5] | Potency [6] | Potency [7] | Potency [8] | Potency [9] | max response [10] 2.62% | Potency [11] | Potency [12] | Potency [13] | Potency [14]

O=C(Oc1ccccc1)c1ccc2ccccc2c1O
inactive: Potency [1] | Potency [2] | outcome [15] | Potency [16] | Potency [4] | Potency [5] | Potency [6] | Potency [7] | Potency [18] | Potency [9] | max response [10] -20.6% | Potency [19] | Potency [12] | Potency [14]
active: activity change, positive = activation [17] 116%

Nc1ccc(F)cc1
inactive: Potency [1] | Potency [2] | Potency [3] | Potency [16] | activity change, positive = activation [17] 0.224% | Potency [4] | Potency [5] | Potency [6] | Potency [7] | Potency [8] | Potency [9] | max response [10] 14.2% | Potency [19] | Potency [11] | Potency [12] | Potency [13] | Potency [14]

CC(=O)OCCC1CCCCC1
inactive: Potency [1] | outcome [15] | Potency [3] | Potency [4] | Potency [5] | Potency [6] | Potency [7] | Potency [8] | Potency [9] | max response [10] 6.39% | Potency [19] | Potency [12]

O=C(O)CCC(=O)OC[C@@H](NC(=O)C(Cl)Cl)[C@H](O)c1ccc([N+](=O)[O-])cc1
active: Potency [18] 21.3 µM | Potency [11] 9.52 µM | Potency [13] 19 µM | Potency [14] 19 µM
inactive: Potency [1] | Potency [2] | outcome [15] | Potency [3] | Potency [4] | Potency [5] | Potency [7] | Potency [8] | Potency [9] | max response [10] 5.1% | Potency [12]

c1ccc(CCCc2ccncc2)cc1
inactive: Potency [4] | Potency [5] | Potency [6] | Potency [7] | Potency [9] | max response [10] -19.7% | Potency [12]
active: Potency [11] 12.3 µM

CCN(CC)c1ccc(C(=C2C=CC(=[N+](CC)CC)C=C2)c2ccc(S(=O)(=O)O)cc2S(=O)(=O)[O-])cc1
inactive: outcome [15] | activity change, positive = activation [17] -60.1% | Potency [4] | Potency [5] | Potency [6] | Potency [18] | Potency [8] | Potency [9] | max response [10] -1.18% | Potency [19] | Potency [11] | Potency [12] | Potency [13] | Potency [14]
active: Potency [1] 8.71 µM | Potency [3] 12.7 µM | Potency [16] 9.69 µM

Cc1c(C2(c3cc(Br)c(O)c(Br)c3C)OS(=O)(=O)c3ccccc32)cc(Br)c(O)c1Br
inactive: outcome [15] | activity change, positive = activation [17] -68% | Potency [4] | Potency [5] | Potency [6] | Potency [18] | Potency [8] | Potency [9] | max response [10] -21.5% | Potency [19] | Potency [11] | Potency [12] | Potency [13] | Potency [14]
active: Potency [1] 16.9 µM | Potency [3] 9.77 µM | Potency [16] 11.8 µM

Nc1ccc(NC(=O)c2ccc(N)cc2)cc1
inactive: Potency [1] | outcome [15] | Potency [3] | Potency [16] | Potency [4] | Potency [5] | Potency [6] | Potency [7] | Potency [18] | Potency [8] | Potency [9] | max response [10] -13% | Potency [12] | Potency [13]

C1CCCCC1
inactive: Potency [1] | Potency [2] | Potency [3] | Potency [16] | activity change, positive = activation [17] 7.76% | Potency [4] | Potency [5] | Potency [6] | Potency [7] | Potency [18] | Potency [8] | Potency [9] | max response [10] 1.11% | Potency [19] | Potency [11] | Potency [12] | Potency [14]

CO[C@@H]1[C@@H](OC)[C@H](C)[C@@](O)(CC(=O)O)O[C@H]1[C@H](C)[C@H]1O[C@@]2(CC[C@@](C)([C@H]3CC[C@@](C)([C@@H]4O[C@@H]([C@H]5O[C@](C)(O)[C@H](C)C[C@@H]5C)C[C@@H]4OC4C[C@H](OC)[C@@H](OC)[C@H](C)O4)O3)O2)C[C@H](O)[C@H]1C (some centres not stated)
inactive: Potency [2] | Potency [6] | Potency [19]
active: Potency [4] 5.35 µM | Potency [5] 3.01 µM | Potency [7] 6.01 µM | Potency [18] 4.77 µM | Potency [8] 5.35 µM | Potency [10] 2.39 µM | Potency [12] 5.35 µM | Potency [14] 6.74 µM

CC(=O)OCC(=O)[C@@]1(OC(C)=O)[C@@H](C)C[C@H]2[C@@H]3C[C@H](F)C4=CC(=O)C=C[C@]4(C)[C@@]3(F)[C@@H](O)C[C@@]21C
inactive: Potency [2] | Potency [3] | Potency [4] | Potency [5] | Potency [6] | Potency [7] | Potency [18] | Potency [8] | Potency [9] | max response [10] -24.6% | Potency [19] | Potency [11] | Potency [12] | Potency [13] | Potency [14]
